# Records with an inconclusive call do not appear. Active and inactive are the calls of the source.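 How the source made its calls, unless noted: active means normalized viability below 100% at a tested concentration; inactive means the rest.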
# What was measured:
# [1] = viability loss in pontine glioma line – cell-based, SU-DIPG-XVII, MIPE5.0, CellTiter-Glo, qHTS, dose response (AID 1347060; cut-off not given, nearly all actives have AC50 up to about 26 µM;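 on AC50: cells exposed to compound for 48 hours before viability readout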); conditions: CellTiter-Glo ATP luminescence
# [2] = viability loss in pontine glioma line – cell-based, SU-DIPG-XIII, MIPE4.0, CellTiter-Glo, qHTS, dose response (AID 1347061; cut-off not given, nearly all actives have AC50 up to about 37 µM;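 further: cells exposed to compound for 48 hours before readout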); conditions: CellTiter-Glo ATP luminescence
# [3] = viability loss in pontine glioma line – cell-based, JHH-DIPG-1, MIPE4.0, CellTiter-Glo, qHTS, dose response (AID 1347062; cut-off not given, nearly all actives have AC50 up to about 27 µM;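 on AC50: cells exposed to compound for two days before readout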); conditions: JHH-DIPG-1 viability, CellTiter-Glo ATP luminescence
# [4] = viability loss in pontine glioma line – cell-based, SU-DIPG-IV, MIPE4.0, CellTiter-Glo, qHTS, dose response (AID 1347063; cut-off not given, nearly all actives have AC50 up to about 30 µM;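 further: compound exposure lasted 48 hours before the viability readout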); conditions: CellTiter-Glo ATP luminescence
# [5] = viability loss in pontine glioma line – cell-based, SU-DIPG-XIII, MIPE5.0, CellTiter-Glo, qHTS, dose response (AID 1347064; cut-off not given, nearly all actives have AC50 up to about 23 µM;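 on AC50: cells exposed to compound for 48 hours before the viability read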); conditions: CellTiter-Glo ATP luminescence
# [6] = viability loss in pontine glioma line – cell-based, SU-DIPG-XXV, MIPE5.0, CellTiter-Glo, qHTS, dose response (AID 1347065; cut-off not given, nearly all actives have AC50 up to about 26 µM;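 further: cells exposed to compound for 48 hours before ATP readout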); conditions: CellTiter-Glo ATP luminescence
# [7] = JHH-DIPG-1 glioma cell viability, MIPE5.0 library, CellTiter-Glo luminescence, qHTS (AID 1347067; cut-off not given, nearly all actives have AC50 up to about 26 µM;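 further: cells exposed to compound for 48 hours before readout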); conditions: JHH-DIPG-1 glioma viability, CellTiter-Glo ATP luminescence
# [8] = compounds altering HSF1 focus formation in cells – imaging, Selleck Cancer Library (AID 1347162; in the data active means plate-normalised HSF1 focus index below about 0.46); conditions: human cells, HSF1 nuclear foci imaging, at 10 µM; SSMD: measured here: HSF1 foci SSMD mean; cell count: measured here: cell number; plate-normalised HSF1 focus index: stronger effect = lower value
# [9] = growth inhibition of DIPG cells – cell-based, MIPE5.0 library, qHTS (AID 1347068; cut-off not given, nearly all actives have IC50 up to about 30 µM;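 on IC50: cells exposed to compound for 48 hours before viability readout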); conditions: SU-DIPG-XXV viability
# [10] = viability loss with induced miR-34 in A549 – imaging, A549 dox-inducible miR-34, nuclei and caspase counts, primary screen (AID 1347080;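 active means compounds whose cell count with miR-34 switched on is under 0.7 times the count with it off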); conditions: A549 miR-34 inducible, Hoechst nuclei count, 48 h
# [11] = MELAS cybrid and Rieske KO viability enhancers – cell-based, MELAS cybrids, Rieske KO mouse fibroblasts, CellTiter-Glo, primary screen (AID 1508586;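 active means mean z-score across replicates of 1.96 or higher in either the MELAS or the Rieske mutant cell line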;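 further: z relative to plate mean and SD of compound and empty wells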); conditions: low glucose
# [12] = drug combination growth inhibition, ovarian cancer – cell-based, oncology-focused library, rucaparib conditional, profiling panel (AID 1508598); conditions: patient-derived ovarian cancer cells, CellTiter-Glo viability, 144 h, stronger effect = lower value
# [13] = growth inhibition of DIPG cells – cell-based, MIPE4.0 library, CellTiter-Glo luminescence, qHTS (AID 1347066; cut-off not given, nearly all actives have AC50 up to about 30 µM;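 further: cells exposed to compound for 48 hours before readout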); conditions: SU-DIPG-VI viability, CellTiter-Glo ATP luminescence
compound,measurement,setting,value
CC(C)(C)c1[nH]cnc1/C=c1\[nH]c(=O)/c(=C/c2ccccc2)[nH]c1=O,AC50,[1],0.0372 µM (active)
same,AC50,[2],42.9 µM (active)
same,AC50,[3],0.34 µM (active)
same,AC50,[4],42.9 µM (active)
same,AC50,[5],0.166 µM (active)
same,AC50,[6],0.0468 µM (active)
same,AC50,[7],0.0525 µM (active)
same,SSMD,[8],2.69
same,cell count,[8],7220
same,plate-normalised HSF1 focus index,[8],1.17 (inactive)
COc1ccc2c3n(c(=NC(=O)c4cccnc4)nc2c1OC)CCN3,AC50,[1],1.05 µM (active)
same,AC50,[2],13.2 µM (active)
same,AC50,[3],8.33 µM (active)
same,AC50,[4],1.05 µM (active)
same,AC50,[5],0.742 µM (active)
same,AC50,[6],0.59 µM (active)
same,outcome,[9],inactive
same,SSMD,[8],-0.125
same,cell count,[8],7610
same,plate-normalised HSF1 focus index,[8],0.991 (inactive)
CC(C)c1cc(-c2n[nH]c(=O)n2-c2ccc3c(ccn3C)c2)c(O)cc1O,AC50,[1],0.0372 µM (active)
same,AC50,[2],0.132 µM (active)
same,AC50,[3],0.0662 µM (active)
same,AC50,[4],0.059 µM (active)
same,AC50,[5],0.0417 µM (active)
same,AC50,[6],0.0372 µM (active)
same,IC50,[9],0.0833 µM (active)
same,fold change,"[10]; stronger effect = lower value, cell number ratio, induced over uninduced",1.03 (inactive)
same,fold change,[10]; measured here: relative caspase fold change +Dox/-Dox,0.773
same,cell count,"[10]; measured here: total cells with miR-34 induction, stronger effect = lower value",1450
same,cell count,[10]; measured here: total cells without miR-34 induction,1400
same,z-score,"[11]; MELAS cybrid survival, CellTiter-Glo 48 h, stronger effect = higher value",3.03 (active)
same,z-score,"[11]; Rieske KO mouse fibroblast survival, CellTiter-Glo 72 h",0.0782
same,viability,"[12]; at 0.000305 µM, OCI-C5x cells, with rucaparib 10 µM, 100% = cells with rucaparib alone",102% (inactive)
same,viability,"[12]; at 0.000305 µM, OCI-C5x cells, without rucaparib",108% (inactive)
same,viability,"[12]; at 0.000305 µM, OCI-P5x cells, with rucaparib 20 µM, 100% = cells with rucaparib alone",116% (inactive)
same,viability,"[12]; at 0.000305 µM, OCI-P5x cells, without rucaparib",121% (inactive)
same,viability,"[12]; at 0.00122 µM, OCI-C5x cells, with rucaparib 10 µM, 100% = cells with rucaparib alone",100% (inactive)
same,viability,"[12]; at 0.00122 µM, OCI-C5x cells, without rucaparib",98.2% (active)
same,viability,"[12]; at 0.00122 µM, OCI-P5x cells, with rucaparib 20 µM, 100% = cells with rucaparib alone",124% (inactive)
same,viability,"[12]; at 0.00122 µM, OCI-P5x cells, without rucaparib",119% (inactive)
same,viability,"[12]; at 0.00488 µM, OCI-C5x cells, with rucaparib 10 µM, 100% = cells with rucaparib alone",96.9% (active)
same,viability,"[12]; at 0.00488 µM, OCI-C5x cells, without rucaparib",110% (inactive)
same,viability,"[12]; at 0.00488 µM, OCI-P5x cells, with rucaparib 20 µM, 100% = cells with rucaparib alone",126% (inactive)
same,viability,"[12]; at 0.00488 µM, OCI-P5x cells, without rucaparib",124% (inactive)
same,viability,"[12]; at 0.0195 µM, OCI-C5x cells, with rucaparib 10 µM, 100% = cells with rucaparib alone",117% (inactive)
same,viability,"[12]; at 0.0195 µM, OCI-C5x cells, without rucaparib",117% (inactive)
same,viability,"[12]; at 0.0195 µM, OCI-P5x cells, with rucaparib 20 µM, 100% = cells with rucaparib alone",85.2% (active)
same,viability,"[12]; at 0.0195 µM, OCI-P5x cells, without rucaparib",104% (inactive)
same,viability,"[12]; at 0.0781 µM, OCI-C5x cells, with rucaparib 10 µM, 100% = cells with rucaparib alone",44.1% (active)
same,viability,"[12]; at 0.0781 µM, OCI-C5x cells, without rucaparib",14.7% (active)
same,viability,"[12]; at 0.0781 µM, OCI-P5x cells, with rucaparib 20 µM, 100% = cells with rucaparib alone",18.8% (active)
same,viability,"[12]; at 0.0781 µM, OCI-P5x cells, without rucaparib",10.9% (active)
same,viability,"[12]; at 0.313 µM, OCI-C5x cells, with rucaparib 10 µM, 100% = cells with rucaparib alone",11.6% (active)
same,viability,"[12]; at 0.313 µM, OCI-C5x cells, without rucaparib",6.96% (active)
same,viability,"[12]; at 0.313 µM, OCI-P5x cells, with rucaparib 20 µM, 100% = cells with rucaparib alone",6.88% (active)
same,viability,"[12]; at 0.313 µM, OCI-P5x cells, without rucaparib",5.54% (active)
same,viability,"[12]; at 1.25 µM, OCI-C5x cells, with rucaparib 10 µM, 100% = cells with rucaparib alone",10% (active)
same,viability,"[12]; at 1.25 µM, OCI-C5x cells, without rucaparib",6.57% (active)
same,viability,"[12]; at 1.25 µM, OCI-P5x cells, with rucaparib 20 µM, 100% = cells with rucaparib alone",5.29% (active)
same,viability,"[12]; at 1.25 µM, OCI-P5x cells, without rucaparib",4.83% (active)
same,viability,"[12]; at 5 µM, OCI-C5x cells, with rucaparib 10 µM, 100% = cells with rucaparib alone",8.35% (active)
same,viability,"[12]; at 5 µM, OCI-C5x cells, without rucaparib",6.47% (active)
same,viability,"[12]; at 5 µM, OCI-P5x cells, with rucaparib 20 µM, 100% = cells with rucaparib alone",6.04% (active)
same,viability,"[12]; at 5 µM, OCI-P5x cells, without rucaparib",5.33% (active)
C[Se]CCC(N)C(=O)O (stereo not drawn),outcome,[1],inactive
same,outcome,[2],inactive
same,outcome,[3],inactive
same,outcome,[4],inactive
same,outcome,[5],inactive
same,outcome,[13],inactive
same,outcome,[7],inactive
same,outcome,[9],inactive
CC(C)Oc1cc(Nc2nc(N[C@@H](C)c3ccc(F)cn3)ncc2Cl)[nH]n1,AC50,[1],1.05 µM (active)
same,AC50,[2],11.8 µM (active)
same,AC50,[3],10.5 µM (active)
same,AC50,[4],6.62 µM (active)
same,AC50,[5],1.18 µM (active)
same,AC50,[6],0.742 µM (active)
same,AC50,[7],5.9 µM (active)
same,SSMD,[8],-0.66
same,cell count,[8],6860
same,plate-normalised HSF1 focus index,[8],0.979 (inactive)
